# DT40 TDP1 CPT – qHTS for Inhibitors of human tyrosyl-DNA phosphodiesterase 1 (TDP1): qHTS in cells in presence of CPT | chicken DT40 Tdp1-/-;hTDP1 cells + 20 nM CPT, ATP luminescence, 48 h | Potency, µM (doses to about 46.2 µM), actives largely listed as inhibitors | 420,000 compounds, 12% hits | AID 686979, 2013; also: nearly all actives have a fitted effect of over 55% in size
#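 Chicken DT40 Tdp1-/- cells stably complemented with human TDP1 were seeded at 400 cells/well in medium containing 20 nM camptothecin, exposed to pin-transferred compounds, and grown at 37 °C for at least 48 hr. Viability was read as ATP luminescence.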
# TDP1 cell noCPT – qHTS for Inhibitors of human tyrosyl-DNA phosphodiesterase 1 (TDP1): qHTS in cells in absence of CPT; DT40 Tdp1-/- hTDP1 cells, no CPT, ATP luminescence, 48 h; Potency, µM (top dose mostly 46.2 µM), actives largely listed as inhibitors; 420,000 compounds, 15% hits; also: nearly all actives have a fitted effect of over 55% in size
#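 Chicken DT40 Tdp1-/- cells complemented with human TDP1, screened without camptothecin (DMSO vehicle only), 400 cells/well. Compounds pin-transferred, cells incubated at 37 °C for at least 48 hr. Growth read as ATP-dependent luminescence (CellTiter-Glo, 30 min at RT).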
# uPA generation – qHTS for Inhibitors of Cell Surface uPA Generation; cell surface uPA generation assay, qHTS; Potency, µM (highest dose often 38.3 µM), actives largely listed as inhibitors; 330,000 compounds, 0.31% hits; active = well fitted inhibition curve with a large enough effect; inconclusive = small, poorly fitted or top-dose-only effect; inactive = no such curve, though single readings can be large or run the other way; tested in mouse RAW 264.7 cells; also: nearly all actives have a fitted effect of over 55% in size
# IL1B secr inh – qHTS for Inhibitors of Inflammasome Signaling: IL-1-beta AlphaLISA Primary Screen; 360,000 compounds, 4.7% hits; AID 743279, 2014; THP-1 LPS/ATP IL-1B secretion, AlphaLISA, 16 h; active compounds read low; activity change, % at 57.5 µM; in the data active = activity change below about -50%; inconclusive = mostly about -30% to -49%
#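 THP-1 cells pretreated 1 hr with compounds (up to 57.5 uM final), then stimulated with LPS (250 ng/mL final) plus ATP (1.25 mM final); secreted IL-1B measured by AlphaLISA after 16 hr, decreased signal indicating inhibition.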
# HT1080-NT tox – qHTS for induction of synthetic lethality in tumor cells producing 2HG: qHTS for the HT-1080-NT fibrosarcoma cell line; HT-1080-NT fibrosarcoma viability, CellTiter-Glo ATP luminescence, 48 h; Potency, µM (highest dose often 46.1 µM), usual class: cytotoxic; 360,000 compounds, 1.6% hits; AID 686970, 2013;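 also: NT is the 2HG producing partner of a matched IDH1 knockdown line; nearly all actives have a fitted effect of over 55% in size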
#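 Luminescent CellTiter-Glo readout after 48 hours of compound exposure at 37 degrees C defined viability of HT-1080-NT cells. Activity was normalized to DMSO wells and cell-free media wells; concentration-response curves were fitted and assigned curve classes.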
# HT1080 IDH1KD tx – qHTS for induction of synthetic lethality in tumor cells producing 2HG: qHTS for the HT-1080-IDH1KD cell line; Potency, µM (series often up to 46.1 µM), most hits filed as cytotoxic; 360,000 compounds, 2% hits; HT-1080 IDH1 knockdown viability, ATP luminescence, 48 h; AID 686971, 2013
#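 HT-1080-IDH1KD cells (IDH1 knocked down), 750/well in RPMI with 5% FBS, treated with compound 48 h at 37 degrees C. Viability by CellTiter-Glo luminescence, normalised to DMSO and no-cell wells; concentration-response curves classed.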
# Hits are given with their value; . = inactive; ? = inconclusive; / = not tested or not shown; [ ] = dose if it differs, or a comment. Shown are actives, neighbours in structure and some others; about 19% of the full set was active somewhere. Unless noted, calls follow the shape of the dose curve; as a rule, active = well fitted curve in the direction sought with a large enough effect; inconclusive = small, poorly fitted or top-dose-only effect, or another doubt; inactive = no such curve, though single readings can be large; an effect the other way counts as inactive or inconclusive.
SMILES,DT40 TDP1 CPT,TDP1 cell noCPT,uPA generation,IL1B secr inh,HT1080-NT tox,HT1080 IDH1KD tx
Clc1ccc(CN2CCN(c3ncccn3)CC2)cc1Cl,.,?,.,.,.,.
Cc1ccc(-c2nn3c(-c4ccccc4)nnc3o2)cc1,?,?,/,.,.,.
Cn1c(C(=O)Nc2cccc(Cl)c2)cc2c(=O)n(C)c3ccccc3c21,.,15µM,/,/,/,/
O=C(C1COc2ccccc2O1)N1CCN(c2nc3ccc(F)cc3s2)CC1 (stereo not drawn),?,20.6µM,/,/,/,/
CCCCC[C@H](C)N1C[C@H](COCc2ccccc2)Oc2cc(N3CC[C@H](N(C)C)C3)ccc2S1(=O)=O,?,16µM,/,?,?,21µM
CCc1ccc(NC(=O)C2CCN(S(=O)(=O)c3ccc4c(c3)N(C(C)=O)CCO4)CC2)cc1,.,18µM,.,.,.,.
Cc1ccc(C2=N/C(=C\c3cccs3)C(=O)N2Nc2ccccc2)cc1,?,?,.,.,.,.
Cc1cccc(C)c1NC(=S)N1CCOCC1,.,.,.,.,.,.
Cc1cc(=O)[nH]c2nnc(SCc3cccc(C(F)(F)F)c3)n12,.,?,/,/,/,/
CCN(c1ccc(Cl)cc1)S(=O)(=O)c1nnc(NC(=O)c2ccccc2C)s1,16.4µM,14.6µM,/,/,/,/
COc1ccc2sc(NC(=O)CC(C)C)nc2c1,?,.,.,.,.,.
O=C(NCc1ccc(Cl)cc1)c1ccc(CS(=O)Cc2cccc(Cl)c2)o1 (stereo not drawn),?,?,.,.,.,.
O=[N+]([O-])c1ccc(Nc2nc(N3CCOCC3)nc(N3CCOCC3)n2)cc1,?,?,.,.,.,.
COc1cc(/C=C2/SC(=S)N(c3c(C)n(C)n(-c4ccccc4)c3=O)C2=O)ccc1O,?,?,.,.,.,.
CCCc1cc(=O)oc2cc(OCC(=O)N3CCN(C(=O)C4COc5ccccc5O4)CC3)ccc12 (stereo not drawn),?,5.8µM,.,.,.,.
O=C(c1ccc(Cl)cc1)C(CN1CCCCC1)c1ccccc1 (stereo not drawn),1.6µM,2.1µM,.,-103,5.8µM,2.6µM
CNC(=O)COc1ccc(Nc2nnc(-c3ccc(C)c(S(N)(=O)=O)c3)c3ccccc23)cc1,.,.,.,.,.,.
CCc1nnc(NC(=O)CSc2nc(C)cs2)s1,?,.,.,.,.,.
O=C(c1ccc(S(=O)(=O)N2CCOCC2)cc1)N1CCN(c2ccc(F)cc2)CC1,.,?,.,.,.,.
COc1ccc(S(=O)(=O)NNC(=O)c2cc3c4ccccc4n(C)c3s2)cc1,2.9µM,4.1µM,.,.,.,?
CCc1ccc(NC(=O)C2CCN(S(=O)(=O)c3ccc4[nH]c(=O)ccc4c3)CC2)cc1,.,.,.,.,.,.
CCOC(=O)c1ccc(NC(=O)C2CCCN(c3ncnc4onc(C)c34)C2)cc1 (stereo not drawn),13µM,15µM,/,/,/,/
O=C(C=Cc1cccnc1)c1ccccc1,5.8µM,5.8µM,.,-106,?,18µM
CCCc1nc2ccc(C)cn2c1Cc1ccccc1,?,?,/,.,.,.
O=C(c1cc2ccccc2o1)N1CCN(CCOc2ccccc2)CC1,?,?,.,.,.,.
O=C1Nc2ccccc2SC(c2ccccc2)C1O (stereo not drawn),23µM,?,.,.,.,.
CC(=O)OC1CCC2(C)C(=CCC3C2CCC2(C)C3C[C@@H]3O[C@]32C(C)=O)C1 (stereo partly drawn),.,.,/,/,/,/
O=C1C2CC=CCC2C(=O)N1Cc1ccccc1 (stereo not drawn),.,.,.,.,.,.[9.24 µM]

# Source: PubChem BioAssay
